# From ChEMBL document CHEMBL3988442, “University of Dundee, Small-Polar-MMV Screening Library” (2021)
# For some of these results: Measured potencies and affinities stand elsewhere.
# Experiments:
# Set-up in all cases: scale not given: direction of the effect not stated beside the values
# [1] = molecular target: Protein translocase subunit SecA (Escherichia coli (strain K12)) (UniProt P10408); assay: Assay to Identify E. coli SecA ATPase Inhibitors; assay type: functional; details: 30 µM
# [2] = molecular target: T1, Ubiquitin-activating enzyme e1, putative (Leishmania donovani (strain BPK282A1)) (UniProt E9BSI1); assay: Leishmania donovani Ubiquitin Activating Enzyme (LdE1); assay type: functional; details: 30 µM
# T1 sequence (whole entry): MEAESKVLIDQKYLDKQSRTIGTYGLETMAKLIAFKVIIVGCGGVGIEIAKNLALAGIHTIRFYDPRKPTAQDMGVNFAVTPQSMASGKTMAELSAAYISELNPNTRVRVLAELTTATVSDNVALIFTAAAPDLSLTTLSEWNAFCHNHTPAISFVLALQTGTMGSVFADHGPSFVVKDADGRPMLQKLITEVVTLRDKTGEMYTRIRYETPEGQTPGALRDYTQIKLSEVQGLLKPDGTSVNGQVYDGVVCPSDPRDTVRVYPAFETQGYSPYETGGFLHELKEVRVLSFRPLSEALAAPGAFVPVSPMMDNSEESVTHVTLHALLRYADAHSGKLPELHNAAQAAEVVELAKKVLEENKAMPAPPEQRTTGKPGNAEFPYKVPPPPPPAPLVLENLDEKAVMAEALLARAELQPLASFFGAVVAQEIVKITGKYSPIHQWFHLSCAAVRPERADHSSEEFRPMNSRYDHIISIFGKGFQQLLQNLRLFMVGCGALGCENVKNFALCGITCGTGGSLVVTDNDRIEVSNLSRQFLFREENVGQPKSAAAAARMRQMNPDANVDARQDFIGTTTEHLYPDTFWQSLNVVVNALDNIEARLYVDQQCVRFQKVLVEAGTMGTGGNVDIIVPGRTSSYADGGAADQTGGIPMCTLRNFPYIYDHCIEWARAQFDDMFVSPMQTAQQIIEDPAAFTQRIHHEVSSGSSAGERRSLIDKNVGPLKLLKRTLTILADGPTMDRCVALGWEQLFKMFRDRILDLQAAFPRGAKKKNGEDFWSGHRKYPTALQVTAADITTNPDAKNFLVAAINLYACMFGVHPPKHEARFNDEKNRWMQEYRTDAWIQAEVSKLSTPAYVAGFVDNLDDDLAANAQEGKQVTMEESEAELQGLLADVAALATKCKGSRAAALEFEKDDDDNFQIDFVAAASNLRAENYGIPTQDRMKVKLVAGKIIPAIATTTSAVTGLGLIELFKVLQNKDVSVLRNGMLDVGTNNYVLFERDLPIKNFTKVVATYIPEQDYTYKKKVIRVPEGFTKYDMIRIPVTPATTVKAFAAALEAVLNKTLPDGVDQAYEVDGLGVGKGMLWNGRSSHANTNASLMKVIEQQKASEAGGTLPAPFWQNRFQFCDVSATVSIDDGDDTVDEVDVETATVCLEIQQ
# [3] = molecular target: AMP-activated protein kinase, AMPK (Homo sapiens) (UniProt P54646+O43741+P54619+Q9UGJ0+Q9Y478+Q13131+Q9UGI9); assay: AMP-dependent Kinase enzyme assay. An in vitro enzyme assay that detects ADP turnover that is directly proportional to AMPK activity. This uses naive AMPK that is activated during the assay with MK-8722; assay type: functional; details: 30 µM
# [4] = molecular target: Sialic acid-binding Ig-like lectin 9 (Homo sapiens) (UniProt Q9Y336); assay: Hs-Siglec9 ALPHAscreen SOP 20170721; details: 10 µM
# [5] = tested on: Trypanosoma cruzi; assay: Trypanosoma cruzi phosphomannomutase and mannose-1-phosphate guanylyltransferase assay; assay type: functional; details: 10 µM
# [6] = molecular target: T2, Arginase-2, mitochondrial (Homo sapiens) (UniProt P78540); assay: in vitro enzyme assay to detect the production of urea directly proportional to the activity of Arginase II; assay type: functional; details: 33.3 µM; also: in the data most compounds retested in dose-response had high values
# T2 sequence (whole entry): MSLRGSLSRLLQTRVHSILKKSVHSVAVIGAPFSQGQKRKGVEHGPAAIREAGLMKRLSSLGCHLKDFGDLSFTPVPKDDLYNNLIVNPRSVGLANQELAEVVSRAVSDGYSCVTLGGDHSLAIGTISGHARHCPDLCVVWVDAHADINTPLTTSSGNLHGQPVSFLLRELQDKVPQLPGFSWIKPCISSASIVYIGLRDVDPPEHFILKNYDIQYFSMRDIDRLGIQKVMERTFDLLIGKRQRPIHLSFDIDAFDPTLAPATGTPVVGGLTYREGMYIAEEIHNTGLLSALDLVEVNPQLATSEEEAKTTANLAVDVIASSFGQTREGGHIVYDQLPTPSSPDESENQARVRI
# [7] = molecular target: T3, Proteasome subunit beta (Trypanosoma cruzi) (UniProt O96673); assay: Trypanosoma cruzi proteasome chymotrypsin-like activity (TcProtChymo) assay.; also: in the data most compounds retested in dose-response had high values; assay type: functional; details: 9.37 µM
# T3 sequence (whole entry): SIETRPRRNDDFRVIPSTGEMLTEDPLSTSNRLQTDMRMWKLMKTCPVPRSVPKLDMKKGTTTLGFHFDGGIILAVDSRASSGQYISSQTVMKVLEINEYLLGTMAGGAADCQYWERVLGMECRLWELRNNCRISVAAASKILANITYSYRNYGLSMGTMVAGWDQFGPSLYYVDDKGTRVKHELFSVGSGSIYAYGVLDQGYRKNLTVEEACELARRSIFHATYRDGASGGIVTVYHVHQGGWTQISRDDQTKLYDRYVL
# [8] = species: Homo sapiens; assay: To identify inhibition of the IFN signalling (Jak-Stat) pathway via expression of an eGFP reporter gene under the control of an IFN-stimulated response element (ISRE) containing MxA promoter.; assay type: functional; details: 30 µM
# [9] = molecular target: T4, Tyrosyl-tRNA synthetase, putative (Trypanosoma cruzi (strain CL Brener)) (UniProt Q4DSP6); assay: Trypanosoma cruzi tyrosyl tRNA synthetase (TcYRS) _High Tyrosine SOP; assay type: functional; details: 30 µM; also: in the data most compounds retested in dose-response had high values
# T4 sequence (whole entry): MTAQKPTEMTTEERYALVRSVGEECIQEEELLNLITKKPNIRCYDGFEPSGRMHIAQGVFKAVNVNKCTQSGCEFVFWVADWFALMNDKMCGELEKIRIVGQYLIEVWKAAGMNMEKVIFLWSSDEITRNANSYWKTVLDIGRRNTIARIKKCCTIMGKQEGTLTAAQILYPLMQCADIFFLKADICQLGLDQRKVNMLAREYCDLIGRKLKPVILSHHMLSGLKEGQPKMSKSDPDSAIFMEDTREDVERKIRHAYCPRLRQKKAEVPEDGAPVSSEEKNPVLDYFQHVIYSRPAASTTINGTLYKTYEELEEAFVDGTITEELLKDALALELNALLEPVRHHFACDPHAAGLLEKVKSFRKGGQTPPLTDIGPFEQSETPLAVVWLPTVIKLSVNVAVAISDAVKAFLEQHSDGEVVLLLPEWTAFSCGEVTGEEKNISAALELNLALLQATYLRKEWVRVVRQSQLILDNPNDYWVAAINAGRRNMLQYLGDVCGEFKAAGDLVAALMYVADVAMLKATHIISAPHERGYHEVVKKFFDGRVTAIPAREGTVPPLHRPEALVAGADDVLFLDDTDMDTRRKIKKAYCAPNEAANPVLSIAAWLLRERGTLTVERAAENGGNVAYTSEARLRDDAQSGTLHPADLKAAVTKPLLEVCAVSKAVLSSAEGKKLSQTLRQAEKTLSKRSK
# [10] = molecular target: T4, Tyrosyl-tRNA synthetase, putative (Trypanosoma cruzi (strain CL Brener)); assay: Trypanosoma cruzi tyrosyl tRNA synthetase (TcYRS) SOP; assay type: functional; details: 30 µM
# [11] = molecular target: Chromo domain-containing protein 1 (Saccharomyces cerevisiae (strain ATCC 204508 / S288c) (Baker's yeast)) (UniProt P32657); assay: ScCHD-1 Enzyme Inhibition Assay; assay type: functional; details: 30 µM; also: in the data most compounds retested in dose-response had high values
# Chromo domain-containing protein 1 (Saccharomyces cerevisiae (strain ATCC 204508 / S288c) (Baker's yeast)), sequence (P32657 whole entry, the tested form may be a part): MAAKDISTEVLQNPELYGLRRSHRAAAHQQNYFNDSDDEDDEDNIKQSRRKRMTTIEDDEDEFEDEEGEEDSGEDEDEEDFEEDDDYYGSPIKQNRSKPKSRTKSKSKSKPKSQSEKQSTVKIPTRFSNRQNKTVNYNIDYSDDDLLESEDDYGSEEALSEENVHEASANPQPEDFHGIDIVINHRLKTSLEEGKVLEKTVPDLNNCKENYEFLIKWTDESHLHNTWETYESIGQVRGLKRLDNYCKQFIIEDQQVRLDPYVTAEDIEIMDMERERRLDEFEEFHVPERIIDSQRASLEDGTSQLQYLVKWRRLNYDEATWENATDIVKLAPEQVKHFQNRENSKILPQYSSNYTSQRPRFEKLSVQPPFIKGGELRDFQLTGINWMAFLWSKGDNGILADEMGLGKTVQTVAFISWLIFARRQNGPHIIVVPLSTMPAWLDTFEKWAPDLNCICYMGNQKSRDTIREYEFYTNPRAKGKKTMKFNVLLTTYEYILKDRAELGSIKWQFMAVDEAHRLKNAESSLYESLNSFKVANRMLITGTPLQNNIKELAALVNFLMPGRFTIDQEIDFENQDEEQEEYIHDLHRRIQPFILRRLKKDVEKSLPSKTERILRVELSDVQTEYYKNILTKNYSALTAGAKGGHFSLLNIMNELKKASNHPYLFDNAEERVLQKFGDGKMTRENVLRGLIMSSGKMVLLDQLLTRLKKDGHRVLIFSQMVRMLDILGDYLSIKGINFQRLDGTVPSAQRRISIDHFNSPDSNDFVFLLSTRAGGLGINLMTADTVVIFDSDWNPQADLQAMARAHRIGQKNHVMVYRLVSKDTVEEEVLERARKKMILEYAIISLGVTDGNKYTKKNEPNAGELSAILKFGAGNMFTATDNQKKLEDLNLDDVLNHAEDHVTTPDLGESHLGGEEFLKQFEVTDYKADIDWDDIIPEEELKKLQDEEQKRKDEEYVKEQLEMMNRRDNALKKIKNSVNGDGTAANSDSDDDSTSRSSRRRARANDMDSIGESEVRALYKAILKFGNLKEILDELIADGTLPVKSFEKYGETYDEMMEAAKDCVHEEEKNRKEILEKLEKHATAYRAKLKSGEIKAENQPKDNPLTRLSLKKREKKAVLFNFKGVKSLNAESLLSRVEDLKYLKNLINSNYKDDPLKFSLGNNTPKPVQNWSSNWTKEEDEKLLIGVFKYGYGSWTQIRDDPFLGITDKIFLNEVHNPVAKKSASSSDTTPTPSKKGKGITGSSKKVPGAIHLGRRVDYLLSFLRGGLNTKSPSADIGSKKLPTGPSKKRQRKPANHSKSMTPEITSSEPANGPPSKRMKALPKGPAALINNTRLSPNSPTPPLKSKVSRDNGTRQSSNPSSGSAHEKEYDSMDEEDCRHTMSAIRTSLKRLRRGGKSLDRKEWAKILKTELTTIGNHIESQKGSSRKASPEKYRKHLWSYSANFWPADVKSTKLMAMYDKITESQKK
# Sialic acid-binding Ig-like lectin 9 (Homo sapiens), sequence (Q9Y336 whole entry): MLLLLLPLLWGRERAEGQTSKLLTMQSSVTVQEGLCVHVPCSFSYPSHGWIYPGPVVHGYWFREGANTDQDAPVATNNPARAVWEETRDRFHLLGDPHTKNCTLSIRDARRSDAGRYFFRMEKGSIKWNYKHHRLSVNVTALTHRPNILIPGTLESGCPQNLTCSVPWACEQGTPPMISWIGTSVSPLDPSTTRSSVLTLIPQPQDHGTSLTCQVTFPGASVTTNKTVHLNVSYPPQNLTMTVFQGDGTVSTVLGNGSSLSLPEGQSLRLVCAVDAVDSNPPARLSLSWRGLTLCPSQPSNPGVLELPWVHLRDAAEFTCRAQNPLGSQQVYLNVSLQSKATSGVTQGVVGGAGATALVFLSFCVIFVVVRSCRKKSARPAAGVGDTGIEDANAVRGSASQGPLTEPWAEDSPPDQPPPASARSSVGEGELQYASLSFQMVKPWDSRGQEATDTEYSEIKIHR
# Protein translocase subunit SecA (Escherichia coli (strain K12)), sequence (P10408 whole entry): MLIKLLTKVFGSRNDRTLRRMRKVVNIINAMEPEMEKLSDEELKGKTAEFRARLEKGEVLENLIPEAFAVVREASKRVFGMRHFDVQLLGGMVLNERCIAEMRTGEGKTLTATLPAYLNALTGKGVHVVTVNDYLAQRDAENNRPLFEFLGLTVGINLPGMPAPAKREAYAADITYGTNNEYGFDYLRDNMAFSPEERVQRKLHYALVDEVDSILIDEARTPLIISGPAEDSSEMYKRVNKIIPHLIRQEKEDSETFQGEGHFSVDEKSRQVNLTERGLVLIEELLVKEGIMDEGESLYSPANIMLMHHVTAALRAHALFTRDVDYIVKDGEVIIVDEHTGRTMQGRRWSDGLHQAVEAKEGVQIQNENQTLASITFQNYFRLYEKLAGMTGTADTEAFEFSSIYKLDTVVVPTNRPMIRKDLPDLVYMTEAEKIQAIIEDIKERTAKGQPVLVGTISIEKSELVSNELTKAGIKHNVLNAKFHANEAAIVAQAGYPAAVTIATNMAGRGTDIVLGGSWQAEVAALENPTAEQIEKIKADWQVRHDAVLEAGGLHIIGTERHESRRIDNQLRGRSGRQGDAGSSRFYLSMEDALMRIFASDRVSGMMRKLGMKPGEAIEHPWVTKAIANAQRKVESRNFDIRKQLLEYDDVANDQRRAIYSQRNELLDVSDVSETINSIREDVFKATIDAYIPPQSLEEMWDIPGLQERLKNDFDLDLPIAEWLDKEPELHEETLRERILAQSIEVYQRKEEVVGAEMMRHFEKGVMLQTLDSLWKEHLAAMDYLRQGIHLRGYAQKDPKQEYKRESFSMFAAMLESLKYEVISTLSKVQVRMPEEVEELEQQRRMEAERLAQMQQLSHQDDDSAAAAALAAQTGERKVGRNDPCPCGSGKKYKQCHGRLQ
Compound,Percent Effect [1] [%],Percent Effect [2] [%],Percent Effect [3] [%],Percent Effect [4] [%],Percent Effect [5] [%],Percent Effect [6] [%],Percent Effect [7] [%],Percent Effect [8] [%],Percent Effect [9] [%],Percent Effect [10] [%],Percent Effect [11] [%]
C1CC(c2noc(C3CC3)n2)CN(Cc2noc(C3CC3)n2)C1 (stereo unspecified),-3.36,0,-13.1,11.5,-3.11,-1.6,1.62,-3.78,0.493,1.24,1.88
Cc1cc(N2CCC(N(C)C(=O)Nc3ccccc3)CC2)nc(C)n1,-4.81,8.22,12.3,-3.15,-1.18,6.36,12.8,6.79,4.3,10,-2.89
COc1ccc2nnc(CCCC(=O)NCCC3=CCCCC3)n2n1,-0.326,12,-1.46,-0.0396,4.71,-7.57,12.2,23.4,7.41,17.9,-9.92
COc1ccnc(N2CCN(C(=O)CCc3nccs3)CC2)n1,0.0461,8.11,-3.33,0.0327,-1.54,-2.38,12.1,14.1,2.65,7.32,-3.79
COc1cccc(CNCc2nnc3n2CC(C(F)(F)F)CC3)c1 (stereo unspecified),0.608,-2.7,-0.757,8.38,1.27,45.4,5.92,9.33,6.45,16.1,-13
Cc1ccc(N2CC3(CCN(c4nccs4)C3)C2)nn1,0.227,2.74,1.72,6.68,-0.794,0.798,14,0.564,5.21,11.1,0.982
CC(c1nc(C2CC2)no1)N1CCN(CCOCC(F)(F)F)CC1 (stereo unspecified),-1.74,-2.7,-7.35,10.2,1.95,-0.185,1.08,21,2.97,11,1.39
CC(C)(C)C(=O)NS(=O)(=O)c1ccc(C#N)cc1C(F)(F)F,-3.4,8.11,-4.85,3.66,-0.849,2.81,1.8,7.18,1.48,11.1,-3.67
Cc1nn(C)c(N2CCOCC2)c1CNC(C)c1ccco1 (stereo unspecified),-4.24,20.8,131,26.4,6.32,2.21,13.9,-7.48,3.16,20.5,-8.31
Cc1cc(C)n(CC2CCCN2C(=O)CCCc2ccccn2)n1 (stereo unspecified),-6.25,2.63,5.48,0.753,-3.76,2.68,10.9,16.9,1.47,4.88,-3.06
CCc1ccc(CNC(=O)NC(C)CN2CCOCC2)s1 (stereo unspecified),-1.82,18.4,-5.99,-6.5,1.46,1.18,9.49,5.21,-12.8,15.6,8.4
